# Laboratory results as given in ChEMBL document CHEMBL1961873, “Compounds: GSK PKIS; Assays: Nanosyn kinase panel” (2012).
# Legend:
# [1] = target: Serine/threonine-protein kinase MARK2 (Homo sapiens) (UniProt Q7KZI7); conditions: at 1 µM
# [2] = target: PAS domain-containing serine/threonine-protein kinase (Homo sapiens) (UniProt Q96RG2); conditions: at 0.1 µM
# [3] = target: PAS domain-containing serine/threonine-protein kinase (Homo sapiens) (UniProt Q96RG2); conditions: at 1 µM
# [4] = target: Phosphorylase b kinase gamma catalytic chain, skeletal muscle/heart isoform (Homo sapiens) (UniProt Q16816); conditions: at 0.1 µM
# Phosphorylase b kinase gamma catalytic chain, skeletal muscle/heart isoform (Homo sapiens), sequence (Q16816 whole entry, looked up, canonical isoform): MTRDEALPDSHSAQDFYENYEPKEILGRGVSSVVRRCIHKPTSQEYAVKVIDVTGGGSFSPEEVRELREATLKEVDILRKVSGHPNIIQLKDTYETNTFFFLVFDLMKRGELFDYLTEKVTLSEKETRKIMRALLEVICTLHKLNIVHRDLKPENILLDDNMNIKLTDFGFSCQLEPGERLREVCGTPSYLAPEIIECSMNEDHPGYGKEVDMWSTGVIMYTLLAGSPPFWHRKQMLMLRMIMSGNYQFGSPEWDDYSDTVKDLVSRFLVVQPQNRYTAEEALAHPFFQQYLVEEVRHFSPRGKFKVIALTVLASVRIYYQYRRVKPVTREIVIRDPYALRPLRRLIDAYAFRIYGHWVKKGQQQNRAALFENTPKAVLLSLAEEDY
# [5] = target: Phosphorylase b kinase gamma catalytic chain, skeletal muscle/heart isoform (Homo sapiens) (UniProt Q16816); conditions: at 1 µM
# [6] = target: T1, Phosphorylase b kinase gamma catalytic chain, liver/testis isoform (Homo sapiens) (UniProt P15735); conditions: at 0.1 µM
# T1 sequence (whole entry): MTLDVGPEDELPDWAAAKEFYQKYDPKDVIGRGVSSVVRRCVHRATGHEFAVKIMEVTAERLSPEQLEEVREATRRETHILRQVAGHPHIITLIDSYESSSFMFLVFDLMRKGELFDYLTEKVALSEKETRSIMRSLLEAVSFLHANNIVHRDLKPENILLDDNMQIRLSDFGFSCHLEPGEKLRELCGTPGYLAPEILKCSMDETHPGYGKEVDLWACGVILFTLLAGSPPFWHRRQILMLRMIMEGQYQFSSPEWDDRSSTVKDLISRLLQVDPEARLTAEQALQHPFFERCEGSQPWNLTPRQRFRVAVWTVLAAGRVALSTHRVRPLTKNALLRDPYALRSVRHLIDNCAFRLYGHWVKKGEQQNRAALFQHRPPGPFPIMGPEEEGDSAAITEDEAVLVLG
# [7] = target: T1, Phosphorylase b kinase gamma catalytic chain, liver/testis isoform (Homo sapiens); conditions: at 1 µM
# [8] = target: Serine/threonine-protein kinase pim-1 (Homo sapiens) (UniProt P11309); conditions: at 0.1 µM
# Serine/threonine-protein kinase pim-1 (Homo sapiens), sequence (P11309 whole entry, looked up): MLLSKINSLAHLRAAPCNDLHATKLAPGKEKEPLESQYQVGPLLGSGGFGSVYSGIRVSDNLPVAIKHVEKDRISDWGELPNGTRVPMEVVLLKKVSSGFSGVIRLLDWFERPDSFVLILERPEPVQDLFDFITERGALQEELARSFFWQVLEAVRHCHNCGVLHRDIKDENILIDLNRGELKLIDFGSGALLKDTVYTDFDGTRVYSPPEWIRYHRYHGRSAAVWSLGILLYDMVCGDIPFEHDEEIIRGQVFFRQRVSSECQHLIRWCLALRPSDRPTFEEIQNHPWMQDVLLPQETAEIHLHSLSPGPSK
# [9] = target: Serine/threonine-protein kinase pim-1 (Homo sapiens) (UniProt P11309); conditions: at 1 µM
# [10] = target: Serine/threonine-protein kinase pim-2 (Homo sapiens) (UniProt Q9P1W9); conditions: at 0.1 µM
# Serine/threonine-protein kinase pim-2 (Homo sapiens), sequence (Q9P1W9 whole entry, looked up): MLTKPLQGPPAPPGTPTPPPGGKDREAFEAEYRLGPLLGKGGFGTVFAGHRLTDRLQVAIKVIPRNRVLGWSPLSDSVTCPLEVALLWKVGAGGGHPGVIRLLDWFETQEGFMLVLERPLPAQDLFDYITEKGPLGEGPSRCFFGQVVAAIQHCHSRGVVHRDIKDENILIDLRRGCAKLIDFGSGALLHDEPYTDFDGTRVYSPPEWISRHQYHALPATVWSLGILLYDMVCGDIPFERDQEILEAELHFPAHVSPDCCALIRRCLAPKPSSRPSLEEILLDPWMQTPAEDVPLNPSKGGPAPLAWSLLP
# [11] = target: Serine/threonine-protein kinase pim-2 (Homo sapiens) (UniProt Q9P1W9); conditions: at 1 µM
# [12] = target: Serine/threonine-protein kinase pim-3 (Homo sapiens) (UniProt Q86V86); conditions: at 0.1 µM
# [13] = target: Serine/threonine-protein kinase pim-3 (Homo sapiens) (UniProt Q86V86); conditions: at 1 µM
# [14] = target: T2, MAP kinase-activated protein kinase 5 (Homo sapiens) (UniProt Q8IW41); conditions: at 0.1 µM
# T2 sequence (whole entry): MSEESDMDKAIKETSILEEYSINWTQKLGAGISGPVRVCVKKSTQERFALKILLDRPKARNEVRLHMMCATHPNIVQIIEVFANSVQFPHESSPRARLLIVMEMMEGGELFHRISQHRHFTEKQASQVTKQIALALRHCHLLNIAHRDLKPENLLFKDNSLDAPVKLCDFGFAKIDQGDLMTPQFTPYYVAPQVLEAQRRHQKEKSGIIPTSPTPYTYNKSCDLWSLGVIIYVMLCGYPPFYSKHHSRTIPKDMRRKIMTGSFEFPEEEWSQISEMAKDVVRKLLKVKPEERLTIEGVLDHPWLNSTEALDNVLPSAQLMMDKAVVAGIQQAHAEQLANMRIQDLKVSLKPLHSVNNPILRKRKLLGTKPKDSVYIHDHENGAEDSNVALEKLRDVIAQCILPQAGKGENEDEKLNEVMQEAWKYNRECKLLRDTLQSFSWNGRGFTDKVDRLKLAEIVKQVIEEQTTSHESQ
# [15] = target: T2, MAP kinase-activated protein kinase 5 (Homo sapiens); conditions: at 1 µM
# [16] = target: Serine/threonine-protein kinase SIK1 (Homo sapiens) (UniProt P57059); conditions: at 0.1 µM
# Serine/threonine-protein kinase SIK1 (Homo sapiens), sequence (P57059 whole entry): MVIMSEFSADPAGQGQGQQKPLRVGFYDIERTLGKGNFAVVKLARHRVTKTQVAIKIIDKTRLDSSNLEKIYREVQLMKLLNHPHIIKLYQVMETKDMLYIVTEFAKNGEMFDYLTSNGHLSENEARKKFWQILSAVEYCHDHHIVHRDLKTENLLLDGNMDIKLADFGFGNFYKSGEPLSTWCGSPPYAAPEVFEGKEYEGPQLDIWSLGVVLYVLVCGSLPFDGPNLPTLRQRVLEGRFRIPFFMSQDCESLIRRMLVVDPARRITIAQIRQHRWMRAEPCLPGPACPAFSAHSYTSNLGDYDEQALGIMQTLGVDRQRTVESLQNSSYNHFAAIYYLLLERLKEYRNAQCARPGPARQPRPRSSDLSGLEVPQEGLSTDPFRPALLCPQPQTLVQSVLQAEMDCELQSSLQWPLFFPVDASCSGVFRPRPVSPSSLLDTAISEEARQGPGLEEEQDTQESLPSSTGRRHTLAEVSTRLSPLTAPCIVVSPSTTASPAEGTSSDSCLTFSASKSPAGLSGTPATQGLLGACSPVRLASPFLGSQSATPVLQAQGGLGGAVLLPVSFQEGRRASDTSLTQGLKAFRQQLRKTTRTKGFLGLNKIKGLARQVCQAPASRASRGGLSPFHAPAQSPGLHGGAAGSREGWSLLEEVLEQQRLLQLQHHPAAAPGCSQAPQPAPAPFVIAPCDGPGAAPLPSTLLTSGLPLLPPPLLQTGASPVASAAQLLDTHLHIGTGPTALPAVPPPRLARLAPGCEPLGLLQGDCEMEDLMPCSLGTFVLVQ
# [17] = target: Serine/threonine-protein kinase SIK1 (Homo sapiens) (UniProt P57059); conditions: at 1 µM
# [18] = target: Serine/threonine-protein kinase SIK2 (Homo sapiens) (UniProt Q9H0K1); conditions: at 0.1 µM
# Serine/threonine-protein kinase SIK2 (Homo sapiens), sequence (Q9H0K1 whole entry, looked up): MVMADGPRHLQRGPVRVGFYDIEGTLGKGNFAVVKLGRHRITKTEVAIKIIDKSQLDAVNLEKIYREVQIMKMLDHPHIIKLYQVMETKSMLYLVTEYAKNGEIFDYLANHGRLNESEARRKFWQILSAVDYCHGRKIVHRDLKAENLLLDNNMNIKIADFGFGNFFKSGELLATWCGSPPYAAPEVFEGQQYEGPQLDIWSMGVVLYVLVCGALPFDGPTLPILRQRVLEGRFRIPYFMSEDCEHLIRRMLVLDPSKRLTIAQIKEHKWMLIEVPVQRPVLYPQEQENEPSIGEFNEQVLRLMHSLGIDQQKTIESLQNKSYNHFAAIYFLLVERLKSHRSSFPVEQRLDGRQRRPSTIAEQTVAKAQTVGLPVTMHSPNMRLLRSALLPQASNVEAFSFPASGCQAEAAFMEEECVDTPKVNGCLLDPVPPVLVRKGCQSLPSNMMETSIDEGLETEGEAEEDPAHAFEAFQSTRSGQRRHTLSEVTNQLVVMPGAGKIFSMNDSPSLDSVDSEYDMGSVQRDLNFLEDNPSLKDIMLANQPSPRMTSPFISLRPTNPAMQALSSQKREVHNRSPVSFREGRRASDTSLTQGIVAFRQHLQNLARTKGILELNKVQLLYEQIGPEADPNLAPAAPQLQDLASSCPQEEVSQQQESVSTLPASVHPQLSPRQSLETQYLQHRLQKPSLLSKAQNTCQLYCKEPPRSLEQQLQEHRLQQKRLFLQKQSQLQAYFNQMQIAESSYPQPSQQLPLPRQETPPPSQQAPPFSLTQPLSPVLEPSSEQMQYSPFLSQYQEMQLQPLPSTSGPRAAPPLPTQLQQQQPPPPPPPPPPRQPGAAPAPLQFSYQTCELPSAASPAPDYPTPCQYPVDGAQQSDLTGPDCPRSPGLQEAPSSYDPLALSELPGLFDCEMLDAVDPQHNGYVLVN
# [19] = target: Serine/threonine-protein kinase SIK2 (Homo sapiens) (UniProt Q9H0K1); conditions: at 1 µM
# [20] = target: T3, Serine/threonine-protein kinase TBK1 (Homo sapiens) (UniProt Q9UHD2); conditions: at 0.1 µM;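 further: values are the mean TBK1 inhibition, taken from the GSK PKIS screening data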
# T3 sequence (whole entry): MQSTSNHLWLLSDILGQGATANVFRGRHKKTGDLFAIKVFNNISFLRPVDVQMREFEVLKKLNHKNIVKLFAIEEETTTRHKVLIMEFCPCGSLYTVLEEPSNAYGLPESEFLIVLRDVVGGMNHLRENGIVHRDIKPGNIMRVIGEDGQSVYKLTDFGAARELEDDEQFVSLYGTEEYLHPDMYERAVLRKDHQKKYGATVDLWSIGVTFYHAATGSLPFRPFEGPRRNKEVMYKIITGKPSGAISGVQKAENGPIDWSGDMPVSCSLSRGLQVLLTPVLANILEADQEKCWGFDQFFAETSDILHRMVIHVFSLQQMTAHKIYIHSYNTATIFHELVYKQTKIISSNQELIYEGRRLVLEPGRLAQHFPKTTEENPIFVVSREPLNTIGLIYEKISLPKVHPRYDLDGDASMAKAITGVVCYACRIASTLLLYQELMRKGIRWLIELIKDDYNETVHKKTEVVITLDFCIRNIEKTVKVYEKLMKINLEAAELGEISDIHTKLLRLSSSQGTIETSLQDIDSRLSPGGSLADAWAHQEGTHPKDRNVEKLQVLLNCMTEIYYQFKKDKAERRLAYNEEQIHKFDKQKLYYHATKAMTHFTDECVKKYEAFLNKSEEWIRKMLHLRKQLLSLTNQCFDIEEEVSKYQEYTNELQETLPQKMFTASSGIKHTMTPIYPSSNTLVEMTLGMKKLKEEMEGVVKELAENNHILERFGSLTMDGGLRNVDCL
# PAS domain-containing serine/threonine-protein kinase (Homo sapiens), sequence (Q96RG2 whole entry, the tested form may be a part, canonical isoform): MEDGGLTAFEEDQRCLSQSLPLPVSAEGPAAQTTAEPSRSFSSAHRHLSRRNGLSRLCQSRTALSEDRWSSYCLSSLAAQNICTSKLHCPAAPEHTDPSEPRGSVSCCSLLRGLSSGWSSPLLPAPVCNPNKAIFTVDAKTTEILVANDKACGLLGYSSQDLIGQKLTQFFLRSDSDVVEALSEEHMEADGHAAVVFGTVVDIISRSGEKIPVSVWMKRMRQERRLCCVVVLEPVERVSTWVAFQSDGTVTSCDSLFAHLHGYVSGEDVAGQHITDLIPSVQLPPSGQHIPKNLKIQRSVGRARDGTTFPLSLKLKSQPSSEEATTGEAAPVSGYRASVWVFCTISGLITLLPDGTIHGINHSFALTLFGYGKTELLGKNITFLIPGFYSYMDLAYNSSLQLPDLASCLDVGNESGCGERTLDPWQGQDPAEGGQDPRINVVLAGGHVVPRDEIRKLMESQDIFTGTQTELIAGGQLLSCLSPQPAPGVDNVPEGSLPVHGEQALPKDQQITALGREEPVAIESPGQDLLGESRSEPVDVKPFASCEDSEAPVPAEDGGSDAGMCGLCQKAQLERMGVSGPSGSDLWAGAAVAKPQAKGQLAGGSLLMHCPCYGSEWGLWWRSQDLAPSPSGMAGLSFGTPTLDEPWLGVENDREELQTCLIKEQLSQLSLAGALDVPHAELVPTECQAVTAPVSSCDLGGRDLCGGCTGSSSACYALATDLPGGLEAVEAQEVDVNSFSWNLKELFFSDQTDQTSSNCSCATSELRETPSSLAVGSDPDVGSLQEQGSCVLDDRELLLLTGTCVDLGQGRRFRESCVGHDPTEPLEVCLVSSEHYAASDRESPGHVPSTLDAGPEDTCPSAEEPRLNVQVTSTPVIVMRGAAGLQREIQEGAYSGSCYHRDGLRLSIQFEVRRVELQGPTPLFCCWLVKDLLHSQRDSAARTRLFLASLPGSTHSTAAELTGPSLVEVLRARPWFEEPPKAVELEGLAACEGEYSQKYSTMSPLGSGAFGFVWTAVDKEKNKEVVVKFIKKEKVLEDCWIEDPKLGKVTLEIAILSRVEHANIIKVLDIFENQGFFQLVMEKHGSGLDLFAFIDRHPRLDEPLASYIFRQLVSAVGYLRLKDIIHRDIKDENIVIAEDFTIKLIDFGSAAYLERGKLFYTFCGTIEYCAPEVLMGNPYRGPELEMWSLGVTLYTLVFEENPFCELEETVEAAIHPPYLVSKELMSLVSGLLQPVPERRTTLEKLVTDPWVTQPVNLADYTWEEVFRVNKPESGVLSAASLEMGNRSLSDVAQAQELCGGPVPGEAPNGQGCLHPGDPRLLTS
# Serine/threonine-protein kinase MARK2 (Homo sapiens), sequence (Q7KZI7 whole entry, the tested form may be a part): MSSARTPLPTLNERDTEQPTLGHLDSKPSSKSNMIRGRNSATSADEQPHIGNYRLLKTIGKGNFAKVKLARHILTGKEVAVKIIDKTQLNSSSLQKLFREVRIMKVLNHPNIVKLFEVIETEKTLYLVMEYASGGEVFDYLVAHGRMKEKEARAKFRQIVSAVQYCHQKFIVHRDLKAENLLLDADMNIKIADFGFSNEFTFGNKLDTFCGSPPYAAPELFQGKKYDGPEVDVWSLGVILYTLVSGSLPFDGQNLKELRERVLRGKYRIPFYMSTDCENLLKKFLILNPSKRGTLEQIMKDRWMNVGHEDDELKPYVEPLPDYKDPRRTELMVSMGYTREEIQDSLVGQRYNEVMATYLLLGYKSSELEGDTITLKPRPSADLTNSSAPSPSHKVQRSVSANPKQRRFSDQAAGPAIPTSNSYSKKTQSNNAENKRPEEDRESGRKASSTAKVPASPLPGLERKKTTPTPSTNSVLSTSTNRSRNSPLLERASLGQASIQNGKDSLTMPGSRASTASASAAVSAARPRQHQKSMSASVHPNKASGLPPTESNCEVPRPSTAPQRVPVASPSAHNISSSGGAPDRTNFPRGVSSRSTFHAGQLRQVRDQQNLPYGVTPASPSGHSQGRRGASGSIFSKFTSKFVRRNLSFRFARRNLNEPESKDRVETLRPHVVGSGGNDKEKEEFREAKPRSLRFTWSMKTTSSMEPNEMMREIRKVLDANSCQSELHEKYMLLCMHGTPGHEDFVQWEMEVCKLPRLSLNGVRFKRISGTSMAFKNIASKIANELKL
Structure (SMILES),inhibition [1],inhibition [2],inhibition [3],inhibition [4],inhibition [5],inhibition [6],inhibition [7],inhibition [8],inhibition [9],inhibition [10],inhibition [11],inhibition [12],inhibition [13],inhibition [14],inhibition [15],inhibition [16],inhibition [17],inhibition [18],inhibition [19],inhibition [20]
COc1cc2ncn(-c3cc(OCc4ccccc4C(F)(F)F)c(C(C)=O)s3)c2cc1OC,1.04%,0.79%,1%,2.96%,2.39%,4.43%,4.18%,-0.09%,0.89%,0.28%,0.86%,0.65%,-0.5%,1.07%,0.82%,-0.57%,5.68%,-0.99%,7.06%,2.89%
Cc1ccc(C(=O)NC(C)C)cc1-c1ccc(C(=O)NCC2CC2)cc1,2.12%,0.53%,0.4%,-0.31%,1.18%,-5.49%,-6.57%,0.13%,0.56%,0.1%,1.24%,1.28%,2.53%,-1.12%,-1.11%,-0.49%,-1.49%,0.37%,-9.28%,-1.37%
Nc1nccc(-c2c(-c3ccc(F)cc3)ncn2C2CCC(O)CC2)n1 (stereo not given),2.02%,-0.7%,-1.02%,-1.17%,0.55%,-4.04%,-5.93%,-0.95%,-1.37%,1.27%,0.53%,0.04%,0.35%,-0.92%,-0.32%,0.06%,4.75%,-0.25%,28.6%,5.52%
COc1ccc2cc(-c3c(-c4ccncc4)nc(-c4ccc([S+](C)[O-])cc4C)n3C)ccc2c1 (stereo not given),-1.74%,-0.31%,-0.06%,-0.07%,0.13%,-1.33%,-1.4%,0.66%,0.72%,-0.27%,0.03%,0.41%,0.9%,-0.74%,-0.31%,-2.25%,3.56%,-6.12%,-0.83%,0.16%
O=C(Nc1n[nH]c2cc(-c3cc(F)ccc3F)ccc12)C1CC1,-0.47%,-1.13%,-2.73%,4.9%,5.59%,3.06%,1.94%,-0.51%,1.3%,0.05%,-0.55%,-2.08%,-1.66%,0.74%,0.41%,5.25%,11.2%,10.9%,21.9%,3.98%
CCS(=O)(=O)c1ccc(OC)c(Nc2ncc(-c3cccc(-c4ccccc4F)c3)o2)c1,0.68%,-0.22%,-0.96%,1.99%,9.38%,0.01%,-0.67%,-0.29%,5.63%,0.1%,0.73%,3.42%,0.84%,0.06%,-0.29%,0.43%,2.58%,-1.84%,6.03%,0.72%
Fc1ccc(-c2c(-c3ccncc3)nc3n2CCS3)cc1,1.79%,-0.68%,-0.44%,4.14%,4.63%,1.99%,3.28%,-0.78%,0.06%,-3.15%,-3.85%,0.35%,0.43%,1.37%,1.61%,5%,7.55%,5.11%,5.89%,0.11%
COc1ccc(C2=C(N3CCc4ccccc43)C(=O)NC2=O)cc1,1.74%,0.07%,-0.29%,3.26%,6.35%,7.25%,4.69%,0.52%,4.09%,0.18%,0.67%,-0.2%,0.86%,1.93%,2.12%,8.63%,8.47%,6.36%,11.3%,0.88%
